Compound activity as filed in PubChem BioAssay.
Most compounds without a hit are left out; they make up all but 2.1% or so of the library.
IDE cell inh – inhibitors of human insulin-degrading enzyme in cells; P14735; HEK cells, FAbetaB cleavage, fluorescence polarization; AID 434962; actives 0.41% (n = 320,000); inhibition, % at 5.59 µM;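 active = percent inhibition above the average of all tested compounds plus 3 SD, set per screening campaign, cut at about 16% in these data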;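 note: IDE supplied by intact live HEK cells; FP after avidin binding of uncleaved biotin substrate so inhibition keeps polarization high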
Target sequence (P14735 whole entry, looked up): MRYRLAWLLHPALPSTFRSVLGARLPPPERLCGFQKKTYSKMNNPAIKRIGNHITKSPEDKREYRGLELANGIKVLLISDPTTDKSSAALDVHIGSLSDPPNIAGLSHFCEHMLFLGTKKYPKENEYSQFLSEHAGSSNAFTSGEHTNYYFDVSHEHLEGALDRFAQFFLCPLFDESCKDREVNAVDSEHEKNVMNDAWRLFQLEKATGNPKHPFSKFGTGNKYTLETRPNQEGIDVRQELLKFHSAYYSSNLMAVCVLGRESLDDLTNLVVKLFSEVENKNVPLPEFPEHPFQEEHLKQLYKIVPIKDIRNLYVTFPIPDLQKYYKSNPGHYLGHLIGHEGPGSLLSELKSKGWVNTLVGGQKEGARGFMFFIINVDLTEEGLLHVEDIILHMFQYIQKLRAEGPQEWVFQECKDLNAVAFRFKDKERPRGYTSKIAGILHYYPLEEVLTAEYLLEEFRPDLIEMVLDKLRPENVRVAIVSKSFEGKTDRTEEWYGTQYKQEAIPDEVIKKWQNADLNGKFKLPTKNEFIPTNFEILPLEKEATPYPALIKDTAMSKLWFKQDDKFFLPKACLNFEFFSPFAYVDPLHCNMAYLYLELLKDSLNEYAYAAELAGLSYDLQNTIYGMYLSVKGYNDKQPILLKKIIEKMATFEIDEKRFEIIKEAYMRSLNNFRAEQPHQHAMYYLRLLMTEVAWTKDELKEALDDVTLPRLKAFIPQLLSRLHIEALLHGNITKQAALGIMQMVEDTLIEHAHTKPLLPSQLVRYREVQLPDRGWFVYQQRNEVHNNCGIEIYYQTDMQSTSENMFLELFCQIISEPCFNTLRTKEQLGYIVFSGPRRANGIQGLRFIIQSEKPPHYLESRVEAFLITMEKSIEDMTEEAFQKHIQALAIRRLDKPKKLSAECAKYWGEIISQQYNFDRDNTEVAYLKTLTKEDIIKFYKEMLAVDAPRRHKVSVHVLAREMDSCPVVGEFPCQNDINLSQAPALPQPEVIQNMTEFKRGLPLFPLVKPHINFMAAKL
IDE act – boosts human insulin-degrading enzyme activity in HEK cells; AID 493087; activation, % at 5.96 µM; FAbeta-B cleavage, fluorescence polarization; 0% vehicle, 100% cell-free pure enzyme wells; P14735; actives 0.073% (n = 340,000);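 active = activation above the mean of all tested compounds plus 3 SD, set per screening campaign, cut at about 17% in these data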
LANA-H2A inh – blocks KSHV LANA binding to histone H2A/H2B; cell-free LANA-H2A/H2B peptide, fluorescence polarization; inhibition, % (no concentration beside the values); actives 0.6% (n = 320,000); in the data active = inhibition mostly above about 10%, no sharp cut-off; inactive = mostly below about 6.7%
Mot1-301 SUMO – SUMOylation pathway inhibition by Mot1-301 growth rescue; S. cerevisiae Mot1-301 growth rescue, ATP luminescence, 38.5C; percent above DMSO median, 100 means doubled; growth rescue, % at 18.8 µM; actives 1% (n = 320,000); AID 2716;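 active = every valid replicate shows activation above 250% relative to neutral control wells; inactive = the rest, any valid replicate at or below 250%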
HDAC3 inh – human HDAC3 inhibition; recombinant HDAC3, fluorogenic peptide/trypsin coupled, fluorescence; inhibition, % at 8.3 µM; O15379; actives 0.15% (n = 320,000); AID 2718; in the data active = inhibition above about 26%, passing the limit was not always enough
Yeast Mot1 SUMO – inhibits SUMO pathway, affecting Mot1-301 yeast growth; shares compounds with Mot1-301 SUMO; growth activity, percent, % at 42 µM; AID 493004; 2,300 tested, under 10 active; S. cerevisiae Mot1-301 galactose growth, ATP luminescence, 24 h; -100 = growth of slx-deleted rescue strain;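 active = Signal drops as the depositor expects, and the fitted half-maximal dose is no more than ten times the top valid tested dose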;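 note: more negative values mean stronger growth rescue toward the control strain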
Large screens that a line does not name were inactive (follow-up assays come after a bar, where shown).

COc1nc(-c2ccccc2)ccc1-c1noc(-c2ccccc2)n1	Mot1-301 SUMO 558.0 | Yeast Mot1 SUMO inactive
COc1cc(/C=N/O)cc(Br)c1OC	none
Cc1cccc(C(C)C)c1NC(=O)CN1C(=O)NC(Cc2ccccc2)C1=O (stereo not given)	none
O=c1c2ccccc2nc(SCc2nnc(-c3ccccc3)o2)n1-c1ccc(F)cc1F	Mot1-301 SUMO 465.9 | Yeast Mot1 SUMO inactive
CCOC(=O)c1c(C)[nH]c(N=Nc2ccc(C)cc2)c1C	none
C#CCOCCOCCOCCNc1nc(N2CCN(C(=O)CCCCCCCCCCNC(=O)[C@H](CCCCN)n3cc(CCO)nn3)CC2)nc(N2CCN(C(=O)CCCCCCCCCCNC(=O)[C@H](CCCCN)n3cc(C[C@@H](C)CC)nn3)CC2)n1	HDAC3 inh inconclusive (no result: IDE act)
CC1=C(C)CS(=O)N(S(=O)(=O)c2ccc(Cl)cc2)C1 (stereo not given)	Mot1-301 SUMO 724.2 | Yeast Mot1 SUMO inactive
O=C(CCN1CCN(c2ccccc2)CC1)Nc1ccccc1	none
O=C(COC(=O)c1nc(Cl)ccc1Cl)NCc1cccs1	none
COc1ccc(NS(=O)(=O)c2ccc(OCC(=O)N3CCOCC3)cc2)cc1Cl	Mot1-301 SUMO active | Yeast Mot1 SUMO inactive
C#CCOCCOCCOCCNc1nc(N2CCOCC2)nc(N2CCN(C(=O)CCCCCCCCCCNC(=O)[C@H]([C@@H](C)CC)n3cc(CCCCN=C(N)N)nn3)CC2)n1	none
CC1=C(C(=O)Nc2ccccc2)C(c2ccccc2[N+](=O)[O-])NC(=O)N1 (stereo not given)	Mot1-301 SUMO active | Yeast Mot1 SUMO inactive
COc1cc(C(=O)OCC(=O)NCc2ccccc2)cc(NC(=O)c2ccco2)c1OC	Mot1-301 SUMO 383 | Yeast Mot1 SUMO inactive
Cc1ccc2nc(C)cc(C(=O)N3CCCC(N4CCN(c5ccccc5C)CC4)C3)c2c1 (stereo not given)	none
CC(=O)Nc1nn(C)c2nc3ccc(C)cc3cc12	Mot1-301 SUMO 479 | Yeast Mot1 SUMO inactive
CC(C)c1cccc(OCCCCN(C)C)c1	Mot1-301 SUMO 568.1 | Yeast Mot1 SUMO inactive
CNc1nc(Cl)c(SC)c(NCc2cccc(OC)c2)n1	none
O=C(CC1C(=O)NCCN1Cc1ccccc1C(F)(F)F)NC1CCCCC1 (stereo not given)	none
CSc1ccc(CN(C)C(=O)CNC(=O)c2sc3ccccc3c2Cl)cc1	none
COc1ccc(/C=C/C(=O)N2CCC(C(N)=O)CC2)cc1S(=O)(=O)N1CCOCC1	Mot1-301 SUMO 714 | Yeast Mot1 SUMO inactive
Cc1n[nH]c(=O)nc1NCc1ccc(Cl)cc1	Mot1-301 SUMO 627.4 | Yeast Mot1 SUMO inactive
CC1(C)CCc2cc(CN3CCN(c4ccccn4)CC3)ccc2O1	Mot1-301 SUMO 725 | Yeast Mot1 SUMO inactive
N#CCSc1nc2c(c(C3CC=CCC3)c1C#N)CCC2 (stereo not given)	Mot1-301 SUMO active | Yeast Mot1 SUMO inactive
CC1CCCCC1N=CC1=C(O)CC(C)(C)CC1=O (stereo not given)	Mot1-301 SUMO 385 | Yeast Mot1 SUMO inactive
O=C(COC(=O)CSc1ccc([N+](=O)[O-])cc1)NC1CCCCCCC1	Mot1-301 SUMO 461 | Yeast Mot1 SUMO inactive
CC(C)C(=O)Nc1ccc(NC(=S)NC(=O)c2ccccc2F)cc1	Mot1-301 SUMO 494.6 | Yeast Mot1 SUMO inactive
CC[C@]12c3[nH]c4ccccc4c3CCN1C(=O)C(CC(=O)NCc1ccco1)C[C@@H]2C(=O)N1CCN(C(=O)C2CC2)CC1 (stereo not given in full)	none
COc1ccc(S(=O)(=O)NCCc2ccccn2)cc1	none
CCCN(CC1CC1)C(=O)COc1ccccc1C(=O)NCc1ccccc1	Mot1-301 SUMO 802 | Yeast Mot1 SUMO inactive
O=C1NC(=O)N(Cc2ccccc2)CC1Br (stereo not given)	none (no result: IDE cell inh, LANA-H2A inh, Mot1-301 SUMO, HDAC3 inh)
Cc1ccc(NC(=O)CCS(=O)(=O)c2ccc3nc(C)sc3c2)cc1	Mot1-301 SUMO 524 | Yeast Mot1 SUMO inactive
COC(=O)c1ccc(-c2noc(CN(C)Cc3ccncc3C)n2)cc1	none
CC(C)[C@H](NC(=O)OCc1ccccc1)C(=O)OCC(=O)N1CCCCC1	none (no result: IDE cell inh, LANA-H2A inh, Mot1-301 SUMO, HDAC3 inh)
COc1ccc(CCC(=O)Nc2cccc(S(=O)(=O)N3CCOCC3)c2)cc1OC	none (no result: IDE cell inh, LANA-H2A inh, Mot1-301 SUMO, HDAC3 inh)
CC(=O)NC(CC(C)C)C(=O)O (stereo not given)	none (no result: IDE cell inh, LANA-H2A inh, Mot1-301 SUMO, HDAC3 inh)
COC1=C/C(=C/c2c(N)n3nc(-c4ccc(C)cc4)sc3nc2=O)C=CC1=O	none (no result: IDE cell inh, LANA-H2A inh, Mot1-301 SUMO, HDAC3 inh)
CCc1ccc(NC(=O)CSc2nnc(CNC(=O)c3ccc(OC)cc3)o2)cc1	none
CCOc1ccc(/C=C/C(O)=C2/C(=O)N(C)C3(C)CC2c2ccccc2O3)cc1OC (stereo not given)	none
COc1cccc(NC(=O)COc2coc(CN3CCc4ccccc4C3)cc2=O)c1	none (no result: HDAC3 inh)
C=CCC[C@@H](Cc1ccc(F)cc1)C(=O)OC[C@@H]1CCCN1C(=O)[C@H](CC=C)CC(=O)N[C@H](CO)Cc1ccccc1	none
COc1cc(C)c(Cl)c(C)c1S(=O)(=O)NCc1ccc2c(c1)OCO2	Mot1-301 SUMO 383.6 | Yeast Mot1 SUMO inactive
CSc1cc(-c2ccncc2)nc(-c2ccc(Cl)cc2)c1	none
COCCN(C(=O)CSc1nnc(-c2ccc(C)cc2)n1N)c1c(N)n(Cc2ccccc2)c(=O)[nH]c1=O	Mot1-301 SUMO 516 | Yeast Mot1 SUMO inactive
CC1CCN(CCCCOc2cccc(C(C)C)c2)CC1	Mot1-301 SUMO 408.0 | Yeast Mot1 SUMO inactive
O=[N+]([O-])c1cccc(/C=N/Nc2ccccn2)c1	none
O=C(NCC1CCCN1S(=O)(=O)c1cccs1)c1cccc([N+](=O)[O-])c1 (stereo not given)	none
Cc1ccc(O)c(-c2cc(C(=O)Nc3ccc(S(=O)(=O)N4CC(C)OC(C)C4)cc3)[nH]n2)c1 (stereo not given)	none
COc1ccccc1CC(=O)N1CCN(S(=O)(=O)c2ccccc2)CC1	Mot1-301 SUMO 383 | Yeast Mot1 SUMO inactive
COc1ccc(CN(C)S(=O)(=O)c2nnc(NC(=O)c3ccc(C)cc3)s2)cc1OC	Mot1-301 SUMO 466 | Yeast Mot1 SUMO inactive
CCc1ccc(NC(=O)C2C3CCC(O3)C2C(=O)O)cc1 (stereo not given)	none
C#CCOCCOCCOCCNc1nc(N2CCN(C(=O)Cn3cc(CCO)nn3)CC2)nc(N2CCN(C(=O)Cn3cc(CCO)nn3)CC2)n1	none (no result: IDE cell inh, LANA-H2A inh, Mot1-301 SUMO, HDAC3 inh)
COc1ccc(NC(=O)CNC(=O)Cn2cnc3sc4c(c3c2=O)CCCC4)cc1OC	none
O=C(CCC(F)(F)F)N1CCCC(CO)(CCc2ccccc2)C1 (stereo not given)	Mot1-301 SUMO 738 | Yeast Mot1 SUMO inactive
CCN(CC)S(=O)(=O)c1ccc(NC(=O)CCN2C(=O)C3CC=CCC3C2=O)cc1 (stereo not given)	none (no result: LANA-H2A inh, Mot1-301 SUMO, HDAC3 inh)
CC[C@]12c3[nH]c4ccc(Cl)cc4c3CCN1C(=O)[C@@H](CC(=O)NCC13CC4CC(CC(C4)C1)C3)C[C@@H]2C(=O)N1CCN(C(=O)C2CC2)CC1	none (no result: IDE cell inh, LANA-H2A inh, Mot1-301 SUMO, HDAC3 inh)
O=C(N/N=C/c1ccccc1)c1[nH]c2ccc(Br)cc2c1-c1ccccc1	Mot1-301 SUMO 491 | Yeast Mot1 SUMO inactive
COc1ccc(-c2nnc(SCC(=O)N3CCCCC3)o2)cc1	Mot1-301 SUMO 542 | Yeast Mot1 SUMO inactive
COCCC(=O)N1CCC(Oc2ccc(C(=O)N(C)CCCC3CCCC3)cc2)CC1	none
